PubChem BioAssay (NCATS)
Records with an inconclusive call do not appear. Where a call stands in place of a potency, no number is given. The source made the active and inactive calls. Calls follow the shape of the dose curve; as a rule, active = well fitted curve in the direction sought with a large enough effect; inconclusive = small, poorly fitted or top-dose-only effect, or another doubt; inactive = no such curve, though single readings can be large; an effect the other way counts as inactive or inconclusive.

Tests used:
[1] = qHTS of pediatric cancer cell lines to identify multiple opportunities for drug repurposing: Primary screen for control Hh wild type fibroblast cells (AID 1347106);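 also: a drop in luminescence marks cytotoxicity and a rise apparent proliferation; nearly all actives have a fitted effect of over 55% in size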
Procedure, shortened: (§1)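 Cells (500-1,000/well) in growth media were settled 5 h at 37 degrees C, then given compounds for 48 h. Viability was read as CellTiter-Glo luminescence. Primary runs used MIPE at 11 points (0.78 nM-46 µM) and NPC at 8 points (0.59 nM-46 µM); follow-ups used 11 points.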

[2] = qHTS of pediatric cancer cell lines to identify multiple opportunities for drug repurposing: Primary screen for Rh30 cells (AID 1347107); also: nearly all actives have a fitted effect of over 75% in size
Procedure, shortened: as §1

[3] = qHTS of pediatric cancer cell lines to identify multiple opportunities for drug repurposing: Primary screen for Rh41 cells (AID 1347108);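 also: luminescence drop marks cytotoxic hits; nearly all actives have a fitted effect of over 70% in size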
Procedure, shortened: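 Readout: CellTiter-Glo luminescence, 48 h treatment. Controls DMSO (neutral) and bortezomib 2.3 µM final (positive). Potency and efficacy taken from primary-screen concentration-response curves.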
Also: series mostly up to about 46 µM.

Row | Structure (SMILES) | outcome [1] | outcome [2] | Potency [3]
1 | C[C@]12CC[C@@H]3c4ccc(OC(=O)N(CCCl)CCCl)cc4CC[C@H]3[C@@H]1CC[C@@H]2OP(=O)(O)O | inactive | inactive | inactive
2 | COP(=S)(OC)SCN1C(=O)c2ccccc2C1=O | inactive | inactive | 
3 | Nc1ccccc1C(=O)O | inactive | inactive | inactive
4 | O=c1c(C2CC(c3ccc(-c4ccc(Br)cc4)cc3)Cc3ccccc32)c(O)sc2ccccc12 (stereo not drawn) | inactive |  | 
5 | CC(C)(C)NCC(O)c1cc(Cl)c(N)c(C(F)(F)F)c1 (stereo not drawn) | inactive | inactive | inactive
6 | CN(C)CCc1c[nH]c2cccc(OP(=O)(O)O)c12 | inactive | inactive | inactive
7 | CC(C)N(CCC(C(N)=O)(c1ccccc1)c1ccccn1)C(C)C (stereo not drawn) | inactive | inactive | inactive
8 | CC(C)C[C@H](CN)CC(=O)O | inactive | inactive | 
9 | Nc1ccc([As](=O)(O)O)cc1 | inactive | inactive | inactive
10 | O=C1OC(c2ccc(O)c(S(=O)(=O)O)c2)(c2ccc(O)c(S(=O)(=O)O)c2)c2c(Br)c(Br)c(Br)c(Br)c21 | inactive | inactive | inactive
11 | c1ccc(N2CCNCC2)cc1 | inactive | inactive | inactive
12 | O=C(Nc1ccc(Br)cc1)c1cc(Br)cc(Br)c1O | inactive |  | 
13 | CC(C)(C)NCC(O)c1ccccc1Cl (stereo not drawn) | inactive | inactive | inactive
14 | COc1cc(CCN)cc(OC)c1OC | inactive | inactive | 
15 | CCC(C)(C)c1ccc(O)cc1 | inactive | inactive | inactive
16 | COc1ccc2c(c1OC)C(=O)O[C@H]2[C@@H]1c2cc3c(cc2CCN1C)OCO3 | inactive | inactive | inactive
17 | COC(=O)[C@@H](N)CCCN/C(N)=N/[N+](=O)[O-] | inactive | inactive | inactive
18 | CC(C)=CC1C(C(=O)OCN2C(=O)C3=C(CCCC3)C2=O)C1(C)C (stereo not drawn) | inactive | inactive | inactive
19 | C=CCC1(C(C)CC)C(=O)NC(=O)NC1=O (stereo not drawn) | inactive | inactive | 
20 | NC1=NC(=O)C(c2ccccc2)O1 (stereo not drawn) | inactive | inactive | inactive
21 | CC[N+]1(CC)CCC(OC(=O)C(O)(c2ccccc2)c2ccccc2)C1 (stereo not drawn) | inactive | inactive | inactive
22 | CCC1(c2ccc(N)cc2)CCC(=O)NC1=O (stereo not drawn) | inactive | inactive | inactive
23 | O=C(CCCN1CCC2(CC1)C(=O)NCN2c1ccccc1)c1ccc(F)cc1 | inactive | inactive | inactive
24 | CCCCCCC(=O)CCCCCC/C=C/C[C@@H](O)[C@H](O)[C@@](N)(CO)C(=O)O | inactive | inactive | inactive
25 | CCN(CC)C(=O)[C@@H]1C=C2c3cccc4[nH]cc(c34)C[C@H]2N(C)C1 | inactive | inactive | 
26 | CN1CC[C@]23c4c5ccc(O)c4O[C@H]2[C@@H](O)C=C[C@H]3[C@H]1C5 | inactive | inactive | 
27 | O=C(O)c1ccc(=O)[nH]c1 | inactive | inactive | inactive

Row | Structure (SMILES) | outcome [1] | outcome [2] | Potency [3]
28 | NC(=O)c1cc([N+](=O)[O-])cc([N+](=O)[O-])c1 | inactive | inactive | inactive
29 | C[C@]12CC[C@H]3[C@@H](CCC4=CC(=O)CC[C@@H]43)[C@@H]1CC[C@@H]2OC(=O)CCc1ccco1 | inactive | inactive | inactive
30 | CNC(C)(C)Cc1ccccc1 | inactive | inactive | inactive
31 | C[C@]12Cc3cn[nH]c3C[C@@H]1CC[C@@H]1[C@@H]2CC[C@@]2(C)[C@H]1CC[C@]2(C)O | inactive | inactive | 
32 | CN1C(=O)CCS(=O)(=O)C1c1ccc(Cl)cc1 (stereo not drawn) | inactive | inactive | inactive
33 | CCN(CC)CCc1c[nH]c2ccccc12 | inactive | inactive | 
34 | CCCCC/C=C\C/C=C\C/C=C\C/C=C\CCCC(=O)NCC(=O)O | inactive | inactive | inactive
35 | COc1cccc(C(=O)CCN[C@@H](C)[C@H](O)c2ccccc2)c1 | inactive |  | 
36 | Oc1ccc(Cl)cc1 | inactive | inactive | inactive
37 | CCN[C@@H](C)Cc1cccc(C(F)(F)F)c1 | inactive | inactive | inactive
38 | CCC1(CC)C(=O)C=CNC1=O | inactive | inactive | inactive
39 | C#C[C@]1(O)CC[C@H]2[C@@H]3CCC4=CC(=O)CC[C@]4(C)[C@H]3CC[C@@]21C | inactive | inactive | inactive
40 | COc1cc(OC)c(OC)cc1C=O | inactive | inactive | inactive
41 | c1ccc2c(c1)sc1ccccc12 | inactive | inactive | inactive
42 | NNc1ccccc1 | inactive | inactive | inactive
43 | O=C1OC(CCN2CCCCC2)OC1(c1ccccc1)c1ccccc1 (stereo not drawn) | inactive | inactive | inactive
44 | COP(=S)(OC)Oc1ccc(SC)c(C)c1 | inactive | inactive | inactive
45 | CC(=O)C1CCOC1=O (stereo not drawn) | inactive | inactive | inactive
46 | CC(C)c1cccc(C(C)C)c1O | inactive | inactive | inactive
47 | CN1CC[C@]23c4c5ccc(O)c4O[C@H]2[C@@H](O)CC[C@H]3[C@H]1C5 | inactive | inactive | inactive
48 | O=c1[nH]c2ccccc2n1C1CCNCC1 | inactive | inactive | inactive
49 | Cc1ncsc1CCCl | inactive | inactive | inactive
50 | COc1cc(CC(C)N)cc(OC)c1OC (stereo not drawn) | inactive | inactive | inactive
51 | O=C1c2ccccc2C(=O)C1C(=O)C(c1ccccc1)c1ccccc1 | inactive | inactive | inactive
52 | CCOC(=O)CC(SP(=S)(OC)OC)C(=O)OCC (stereo not drawn) | inactive | inactive | inactive
53 | CC(C)(N)Cc1ccccc1Cl | inactive | inactive | inactive
54 | COP(=S)(OC)Oc1ccc(S(=O)(=O)N(C)C)cc1 | inactive | inactive | inactive

Row | Structure (SMILES) | outcome [1] | outcome [2] | Potency [3]
55 | CCN[C@@H](C)Cc1ccccc1 | inactive | inactive | inactive
56 | O=c1oc2ccccc2c(O)c1Cc1c(O)c2ccccc2oc1=O | inactive | inactive | inactive
57 | Clc1cccc(SC2CCNCC2)n1 | inactive | inactive | inactive
58 | COC1CC(=C(c2cccs2)c2cccs2)C[N+](C)(C)C1 (stereo not drawn) | inactive | inactive | inactive
59 | C[C@H](N)C(=O)c1ccccc1 | inactive | inactive | inactive
60 | [N-]=[N+]=CC(=O)OC[C@H](N)C(=O)O | inactive | inactive | inactive
61 | CN1CCC(O)(c2ccc(F)cc2)C(C(=O)c2ccc(F)cc2)C1 (stereo not drawn) | inactive | inactive | inactive
62 | NC(=O)CS(=O)C(c1ccccc1)c1ccccc1 (stereo not drawn) | inactive | inactive | inactive
63 | COP(=S)(OC)Oc1cc(Cl)c(Cl)cc1Cl | inactive | inactive | inactive
64 | C=CCN1C[C@H](C)N([C@H](c2ccc(C(=O)N(CC)CC)cc2)c2cccc(OC)c2)C[C@H]1C | inactive | inactive | inactive
65 | C#CC(O)(C=CCl)CC (stereo not drawn) | inactive | inactive | inactive
66 | CCc1cc2c(s1)-n1c(C)nnc1CN=C2c1ccccc1Cl | inactive | inactive | inactive
67 | CC(C(=O)c1ccccc1)N(C)C (stereo not drawn) | inactive | inactive | inactive
68 | ClCCN1CCCC1 | inactive | inactive | inactive
69 | Nc1ccccc1 | inactive | inactive | inactive
70 | CC(C)NC(C)C | inactive | inactive | inactive
71 | CC(Cc1ccccc1)N(C)Cc1ccco1 (stereo not drawn) | inactive | inactive | inactive
72 | CCC(C)C(C)(COC(N)=O)COC(N)=O (stereo not drawn) | inactive | inactive | inactive
73 | CCN(CCO)CCn1c(Cc2ccccc2)nc2c1c(=O)n(C)c(=O)n2C | inactive | inactive | inactive
74 | C[C@H]1[C@@H]2Cc3ccc(O)cc3[C@@]1(C)CCN2C | inactive | inactive | inactive
75 | Clc1ccc(C(c2ccc(Cl)cc2)C(Cl)(Cl)Cl)cc1 | inactive | inactive | inactive
76 | CC(Cc1ccccc1)NCCn1cnc2c1c(=O)n(C)c(=O)n2C (stereo not drawn) | inactive | inactive | inactive
77 | CC1(C)C(C=C(Cl)Cl)C1C(=O)OC(C#N)c1cccc(Oc2ccccc2)c1 (stereo not drawn) | inactive | inactive | inactive
78 | Clc1ccccc1N1CCNCC1 | inactive | inactive | inactive
79 | C[C@@H]1CC2=CC(=O)CC[C@@H]2[C@H]2CC[C@@]3(C)[C@@H](CC[C@]3(C)O)[C@@H]21 | inactive | inactive | inactive
